Compound activity from PubChem BioAssay.
The list is not random: actives were taken first. Their share in the collection is about 3.4%.
hcDAF12 agonist: activators of H. contortus DAF-12 nuclear receptor. actives 1.4% (n = 370,000). activation, % at 6.8 µM. HEK293 hcDAF-12 lit1-tk-luc reporter, luminescence; 0% DMSO, 100% Δ7-dafachronic acid;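 active = activation above the mean of all tested compounds plus 3 SD, cut at about 5.5% in these data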;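 also: 100% = response to 3 µM Δ7-dafachronic acid high control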
APP 5'UTR act: APP 5'UTR luciferase reporter activation. SH-SY5Y APP 5'UTR luciferase reporter, luminescence; zero percent = DMSO vehicle wells. activation, % at 2 µM. actives 1% (n = 190,000);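 active = activation above a set limit, based on mean plus 3 SD of controls, cut at about 140% in these data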
NF-kB expr up: NF-kB expression increase, human neuronal cells. fold change at 12.5 µM. actives 1.6% (n = 190,000). NF-kB reporter expression; stronger effect = higher value. AID 1239; in the data active = fold change above about 3.3
hgDAF12 agonist: activates the H. glycines DAF-12 receptor ligand-binding domain; HEK293 GAL4-hgDAF12 UAS-luciferase reporter, agonist luminescence; normalized to butyrate control; AID 687014; actives 1.8% (n = 370,000); activation, % at 6.8 µM;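 active = activation above a cutoff set at the mean of all screened compounds plus 3 SD, cut at about 10% in these data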;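 also: 0% = DMSO wells and 100% = sodium butyrate wells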
ssDAF12 agonist: activators of S. stercoralis DAF-12 nuclear receptor; AID 652126; HEK293 ssDAF-12/GRIP1 lit1-tk-luc reporter, luminescence; % of 3 µM dafachronic acid response; actives 1% (n = 370,000); activation, % at 6.8 µM;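 active = activation above the mean over all tested compounds plus 3 SD, cut at about 0.9% in these data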;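 also: 0% = DMSO-only wells and 100% = 3 µM delta7-dafachronic acid wells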
Active calls of the source: *; nt = no result shown.

SMILES	hcDAF12 agonist	APP 5'UTR act	NF-kB expr up	hgDAF12 agonist	ssDAF12 agonist
Cc1ccc(NC(=O)c2ccc(OCC3CCCO3)cc2)cc1 (stereo not drawn)	4	108	3.4*	12*	0
CN(N=Nc1cccc([N+](=O)[O-])c1)c1ccccc1	2	nt	nt	4	-1
O=C(Cc1ccccc1)N/N=C/C=C/c1ccccc1[N+](=O)[O-]	-2	nt	nt	2	-1
CC(C)CNc1ccc2c(c1)OC[C@@H](CC(C)C)NS2(=O)=O	-1	nt	nt	-1	-1
CC(=O)Nc1cccc(/C(C)=N/NC(=O)c2cc(-c3ccncc3)nc3ccccc23)c1	0	nt	nt	3	-2
COC(=O)C1CN(Cc2ccccc2)CCS(=O)(=O)N1Cc1ccc(OC)cc1 (stereo not drawn)	-3	nt	nt	0	-1
C=CCN(CC#Cc1ccccc1)Cc1ccc(OC)cc1OC	-1	nt	nt	1	-1
N#Cc1ccc(-c2nc3c4ccccc4ccn3c2CC2CCCCC2)cc1	2	nt	nt	6	0
COc1cc(NC(=S)Nc2ncccc2C)cc(OC)c1OC	2	28	1.6	5	-2
COc1cc(SC)ccc1C(=O)Nc1c(C)cccc1C	-2	3	1.2	0	-2
O=S(=O)(Nc1cccc(-c2ccc(N3CCCCCC3)nn2)c1)c1ccc(C(F)(F)F)cc1	6.4*	nt	nt	5	0
O=C1C(=O)N(c2ccc(O)cc2)C(c2ccccc2[N+](=O)[O-])/C1=C(\O)c1ccccc1 (stereo not drawn)	5	nt	nt	3	2.2*
O=C(N/N=C/c1cn(-c2ccccc2)nc1-c1ccc2c(c1)OCCO2)c1ccncc1	-1	133	1.9	10*	-1
O=S(=O)(Nc1cccc2ccccc12)c1cccs1	6.1*	nt	nt	0	-1
CC1CCN(c2nc3ccc(C(=O)O)cc3s2)CC1	2	-46	6.7*	1	-1
Cc1nnc(-c2ccccc2)o1	0	nt	nt	1	-1
O=C(O)Cn1cc(/C=C/[N+](=O)[O-])c2ccccc21	4	15	1.1	3	0.9*
Cc1ccccc1NC(=S)NCCc1c[nH]c2ccccc12	6.0*	3	0.86	2	0
COc1cccc(Cn2cc(COC(=O)N3CCOCC3)nn2)c1	-3	nt	nt	-1	-1
O=C(NN=Cc1ccc2c(c1)OCO2)c1ccccc1	6.0*	nt	nt	10	1
CN(C)CCCNc1nc(-c2ccccc2)nc2ccccc12	4	nt	nt	-1	0
O=C(O)CCC(=O)N1N=C(c2ccccc2)CC1c1ccc2c(c1)OCO2 (stereo not drawn)	5.7*	nt	nt	9	1
CSCCC(NS(=O)(=O)c1ccc2c(c1)oc(=O)n2C)C(=O)NC1CCN(Cc2ccccc2)CC1 (stereo not drawn)	6.4*	2	0.98	10	0
NNc1nc2c(F)cc(F)cc2s1	5	167*	1.3	8	0
Cc1ccc2oc(=O)c(/C=C(\O)c3ccccc3)nc2c1	1	22	1.9	5	0
SMILES	hcDAF12 agonist	APP 5'UTR act	NF-kB expr up	hgDAF12 agonist	ssDAF12 agonist
Nc1c(C(=O)c2ccccc2)oc2ccc([N+](=O)[O-])cc12	0	nt	nt	4	-2
COc1ccc(CCn2c(C)cc(C(=O)COC(=O)c3ccc(O)cc3O)c2C)cc1	-2	nt	nt	-1	-1
Clc1ccc(-c2nnc3n2CCCC3)cc1Cl	-1	18	1.1	0	-1
CNC(=O)CCc1nc(-c2ccc(C(C)C)cc2)no1	1	nt	nt	5	0
Cc1noc(C)c1NC(=O)Nc1ccc2c(c1)C(=O)N(C)[C@H]1CC[C@H](CC(=O)NCc3ccc(Cl)cc3)O[C@@H]1CO2	-2	nt	nt	0	-1
COc1cc(/C=N/NC(=O)c2csc3c2CCCC3)cc(OC)c1O	-1	9	0.8	1	-1
Cc1c(Cc2c(C)n(C)n(-c3ccccc3)c2=O)c(=O)n(-c2ccccc2)n1C	0	-8	1.1	1	0
NC(=S)COc1ccccc1	-3	nt	nt	0	-2
COc1ccc(Cl)c(-c2cc(C(=O)Nc3ccc(F)cc3)[nH]n2)c1	1	nt	nt	12*	-1
CCn1cc(/C=C/C(=O)c2ccc(O)cc2)c(C)n1	5	73	3.6*	15*	0
COc1cccc2cc(-c3nc4ccccc4o3)c(=O)oc12	2	122	3	11*	0
CCCCOCCCNC(=O)C[C@H]1C[C@@]2(C(=O)OC)C(=C[C@H](C(C)C)O[C@@H]2C2CC2)N(CCC2=CCCCC2)C1=O	-3	nt	nt	2	-1
Cc1ccccc1-n1c(C)cc(/C=C(\C#N)C(=O)NCC2CCCO2)c1C (stereo not drawn)	1	123	1.1	-3	-2
Cc1ccc(C)c(OCC(=O)O/N=C(\N)c2cccnc2)c1	2	nt	nt	1	-1
COC(=O)C1CN(C2CCCC2)CCS(=O)(=O)N1Cc1cn(Cc2ccc(OC)cc2)nn1 (stereo not drawn)	-3	nt	nt	7	-1
Cc1ccc(-c2cc3c(nn2)-c2ccccc2C3=O)cc1	6.3*	nt	nt	10	0
O=c1cc(-c2ccc(O)cc2)oc2ccc(O)cc12	2	60	4.1*	13*	0
Cc1occc1C(=O)N/N=C/C=C/c1ccccc1	1	55	2.6	8	0
CC(=O)NC(CCS(C)(=O)=O)C(=O)N1CCc2ccccc21 (stereo not drawn)	5.6*	-9	1.3	0	1.0*
COC(=O)[C@]12C[C@H](CC(=O)NCc3cccs3)C(=O)N(Cc3ccc(Cl)cc3Cl)C1=C[C@H](C1CCCC1)O[C@@H]2C	0	nt	nt	-1	-1
Cc1c(C(=O)Nc2nccs2)oc2c(Cl)cccc12	5	nt	nt	7	1.3*
CCOc1ccc(C(=O)Nc2ccc3c(c2)OCCO3)cc1	5.9*	nt	nt	12*	0
CCc1ccc2nc(NC(=O)Cn3cnc4ccccc4c3=O)sc2c1	3	15	1.7	5	1.2*
COc1ccc2[nH]c(N=Nc3ccccc3C)c(O)c2c1	6.5*	1	1.2	9	0
CCOC(=O)C1(CCOc2ccccc2)CCN(Cc2ccncc2)CC1	-1	-7	1.1	-2	-1
COc1ccc(OC)c(N=c2oc3cc(O)ccc3cc2C(N)=O)c1	-1	-14	0.24	1	-2
Cc1cc(Br)ccc1OCC(=O)NC1CCCC1	-4	nt	nt	-3	-2
CCc1ccc(/C=N/Nc2ncnc3nc[nH]c23)cc1	3	nt	nt	11*	-1
